Source: PubChem (Sanford-Burnham Center for Chemical Genomics)
VHR inh color: VHR1 (DUSP3) phosphatase inhibition; recombinant VHR phosphatase, colorimetric substrate read-out; inhibition, % at 20 µM; 0.7% of 50,000 active; in the data active means inhibition above about 60%
Target sequence (P51452 whole entry, looked up): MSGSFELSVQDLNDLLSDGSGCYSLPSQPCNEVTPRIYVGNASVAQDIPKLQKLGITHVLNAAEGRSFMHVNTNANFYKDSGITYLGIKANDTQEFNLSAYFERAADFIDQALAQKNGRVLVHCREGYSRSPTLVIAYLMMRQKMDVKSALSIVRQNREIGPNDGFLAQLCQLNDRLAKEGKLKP
Each line names hits and unclear results; the compound was inactive in the other large screens. Only a selection was taken, and hits are over-represented in it overall.

O=C(NC(=S)Nc1ccc2oc3ccccc3c2c1)c1ccccc1	none
CCOc1ccc(N2Cc3ccc(C(=O)NN)cc3C2)cc1	VHR inh color 91.0
Cc1ccc(NC(=O)CC2CCCCC2)cc1	none
O=C1C(=O)c2ccccc2C(Cl)=C1Cl	none
COc1cc(/C=N/O)ccc1OCc1ccc(Cl)cc1	VHR inh color 104.7
CC(C1CC1)N(Cc1ccccc1)C(=O)Nc1ccccc1Cl (centres undefined)	none
Cc1cc[n+](CC(=O)OC23CC4CC(CC(C4)C2)C3)cc1	none
COc1cc(C(=O)O)c(-n2c(C)ccc2C)cc1OC	none
COc1ccccc1C=C1C(=O)NC(=S)N(c2ccccc2F)C1=O	none
Cc1ccc(S(=O)(=O)N2CCN(c3ccccc3)CC2)cc1[N+](=O)[O-]	none
Cc1ccc(OCC(=O)Nc2cccc(C#N)c2)c(C)c1	none
O=C(N/C(=C/c1cccnc1)c1nc2ccccc2[nH]1)c1cccc(Br)c1	none
COC(=O)c1ccc(C2Nc3cc(C)c(C)cc3NC3=C2C(=O)CC(C)(C)C3)cc1 (centres undefined)	none
CCOC(=O)C1=C(c2ccccc2)N=c2s/c(=C\c3ccc(O)c(OC)c3)c(=O)n2C1c1ccccc1OC (centres undefined)	none
CCN1C(=O)C(=Cc2cccn2-c2ccc([N+](=O)[O-])cc2)C(=O)N(CC)C1=S	VHR inh color 73
CS(=O)(=O)N(Cc1ccc(C(=O)Nc2ccc(Cl)c(C(F)(F)F)c2)cc1)c1ccccc1	none
O=C(CSc1ncc(-c2ccccc2)[nH]1)Nc1ccc(F)cc1	none
CC(c1ccccc1)N1C(=O)/C(=C\c2ccc(Cl)cc2Cl)SC1=S (centres undefined)	none
COc1cc(C2Nc3ccc(C(=O)c4ccccc4)cc3NC3=C2C(=O)CCC3)ccc1O (centres undefined)	none
COc1cc(Br)c(/C=C2\C(=O)NC(=S)N(c3ccccc3)C2=O)cc1OC	none
Nc1c(C(=O)NCc2cccnc2)sc(=S)n1-c1ccccc1	VHR inh color 91
Cc1ccc(N(CC(=O)NC2CCCC2)S(=O)(=O)c2ccc(F)cc2)cc1	none
CCOc1cc(/C=N/n2cnnc2)ccc1OCCOc1cccc(C)c1	none
Cc1cc(C)cc(OCCCN2CCN(C)CC2)c1	none
COc1cc(/C=C2\C(=O)NN(c3ccc(Cl)c(Cl)c3)C2=O)c([N+](=O)[O-])cc1OC	none
COc1cccc(C(=O)NCCc2nc3ccccc3[nH]2)c1	none
O=C(N=c1ccccn1O)C(O)(c1ccccc1)c1ccccc1	none
Cc1ccc(-c2nc3ccc(Br)cc3c(C(=O)O)c2C)cc1	none
O=C(Nc1ccccc1C(=O)N1CCN(Cc2ccccc2)CC1)c1ccccc1Cl	none
O=C(CCc1ccccc1)N1CCN(c2nc3ccc([N+](=O)[O-])cc3s2)CC1	none
CCOc1ccc(C(=O)Nc2cc(-c3nc4ccc(C)cc4o3)ccc2Cl)cc1[N+](=O)[O-]	none
O=C(/C=C/c1ccc(Cl)cc1Cl)NCc1ccccn1	none
COc1cccc(-n2c(/C=C/c3c(C)[nH]c4ccccc34)nc3ccccc3c2=O)c1	VHR inh color 75.9
Cn1c(O)c(/C=C2/C=CC=N2)c(=O)n(-c2ccccc2)c1=S	VHR inh color 69.1
CC(=O)C1=C(O)C(=O)N(CCN(C)C)C1c1ccc(F)cc1 (centres undefined)	none
Cc1cc2c(cc1C)NC(c1c(F)cccc1F)C1=C(CC(C)(C)CC1=O)N2 (centres undefined)	none
COc1ccc(OC)c2c1C(=O)c1ccccc1C2=O	VHR inh color 94
Cc1cc(C(=O)O)ccc1-n1c(C)ccc1C	none
Cc1ccc(/C=C(\C#N)c2nc(-c3cccc([N+](=O)[O-])c3)cs2)o1	none
COc1ccc(/C=C2\SC(=O)N(CCC(=O)Nc3cccc(C)c3)C2=O)cc1OC	VHR inh color 79.6
COc1ccc(/C=N/N=C2c3ccccc3-c3ccccc32)c(OC)c1	none
CCCC1=NN2C(=N)/C(=C/c3ccc4c(c3)OCO4)C(=O)N=C2S1	VHR inh color 105
COc1ccc(N(CC(=O)NC(C)C)S(C)(=O)=O)c(OC)c1	none
COCCOC(=O)c1ccc(NC(=O)c2cc3ccccc3oc2=O)cc1	none
CN1C(=O)NC(=O)/C(=C/c2ccc(-c3ccc(C(=O)O)cc3)o2)C1=O	none
CCCC1=NN2C(=N)/C(=C/c3cc(OC)ccc3OC)C(=O)N=C2S1	VHR inh color 112
CCOC(=O)C1=NNC(C(=O)c2ccccc2)C1c1ccc(Br)cc1 (centres undefined)	none
CC(=O)Nc1ccc(C(=O)N2CCN(c3ccc(F)cc3)CC2)cc1	none
Cc1ccccc1NC(=O)c1c(NC(=O)C(C)(C)C)sc2c1CCCC2	none
C=CCc1cc(/C=C2/C(=O)NC(=O)N(c3ccccc3)C2=O)cc(OC)c1O	none
COc1ccc(Br)cc1C(=O)Nc1cc2nn(-c3ccc(C)cc3)nc2cc1C	none
COc1ccc(-c2ccc(/C=N/n3cnnc3)o2)c([N+](=O)[O-])c1	none
CCOC(=O)Nc1nnc(CC(C)C)s1	none
Nc1ccc(C2=Nc3cccc4cccc(c34)N2)cc1	VHR inh color 85
N#Cc1c(-c2ccccc2)cc(-c2ccccc2Cl)c(C#N)c1N	none
CCCN(CCC)C(=O)c1cnn(-c2ccccc2)c1NC(=O)c1cccc(F)c1	none
COc1ccccc1C(=O)NN1C(=O)/C(=C/c2ccc([N+](=O)[O-])cc2)SC1=S	none
C=CCN1C(=O)/C(=C\c2cn(Cc3ccc([N+](=O)[O-])cc3)c3ccccc23)C(=O)NC1=S	VHR inh color 83
CCc1c(C)sc(NC(=O)c2ccc(Cl)cc2)c1C(N)=O	none
CCOc1ccc(Cl)cc1/C=C1\C(=N)N2N=C(CC)SC2=NC1=O	none
COc1cc([N+](=O)[O-])cc(/C=C2\C(=O)NC(=O)N(c3ccc(Br)c(C)c3)C2=O)c1O	none
COC(=O)c1c(N)sc2c1CCC(c1ccccc1)C2 (centres undefined)	none
O=C1NC(=S)N(c2ccc(Cl)cc2)C(=O)/C1=C/c1ccc(-c2ccc(C(=O)O)cc2)o1	none
COc1ccc(C)cc1NC(=O)C(C)Oc1ccc(Cl)cc1Cl (centres undefined)	none
CC1CCc2c(sc(NC(=O)c3cccc(C(=O)O)c3)c2C(N)=O)C1 (centres undefined)	VHR inh color 78
CCOC(=O)C1=C(C)N(c2ccc(OCC)cc2)C(=O)/C1=C\c1ccco1	none
C=CCN1C(=O)/C(=C\c2ccc(OCc3ccc(F)cc3)c(OCC)c2)C(=O)NC1=S	VHR inh color 74.8
O=C(COc1ccccc1Cl)Nc1nc(-c2ccccc2)cs1	none
Cc1ccc(C(=O)Nc2ccc(Nc3ccccc3)cc2)cc1[N+](=O)[O-]	none
Cc1ccccc1C(=O)Nc1cc(C(N)=O)cc(C(N)=O)c1	none
CCOc1ccc(Nc2nc(-c3sc(NC(=O)CC)nc3C)cs2)cc1	none
COc1ccccc1N1C(=O)C(=Cc2cccn2C)C(=O)NC1=S	VHR inh color 77
Cc1cc2c(nc3s/c(=C/c4ccccc4)c(=O)n32)c(Br)c1C	VHR inh color 99.2
CCC(C)c1ccccc1OCCn1cc(/C=C2/SC(=S)NC2=O)c2ccccc21 (centres undefined)	none
CN1C(=O)NC(=O)/C(=C/c2ccc(I)o2)C1=O	none
N/C(Cc1cccc2ccccc12)=N\OC(=O)c1ccc(F)cc1	none
CC(C)=C1C(=O)NN(c2cccc(Br)c2)C1=O	VHR inh color 81
COc1cc(/C=C2\C(=O)N(c3ccc(S(N)(=O)=O)cc3)N=C2C)cc(Cl)c1OC(C)C	none
Nc1ccc(S(=O)(=O)N2CCCCCC2)cc1	none
Cc1ccc(S(=O)(=O)Oc2ccc(Br)cc2C=C2C(=O)NC(=S)NC2=O)cc1	none
Cc1ccc(-n2cc(/C=c3\sc4nc5cc(C)c(C)cc5n4c3=O)cn2)cc1C	none
O=C1OC(c2ccc(Br)cc2)=C/C1=C/c1ccc2c(c1)OCO2	none
CCOC(=O)c1c(NC(=O)c2cc(Cl)ccc2[N+](=O)[O-])sc2c1CCCC2	none
CCN(CC)S(=O)(=O)c1ccc(NC(=S)Nc2ccccc2)cc1	none
Fc1ccc(NC(=S)Nc2cccc3ccccc23)cc1	none
